The list is not random: actives were taken first. Their share in the collection is about 7.5%.
FLuc counter – firefly luciferase modulation, counter-screen for miR-21 project; P08659; purified FLuc, Km substrates, luminescence inhibition; Potency, µM (highest dose often 57.5 µM), without a hit: at the top dose activity change, negative = inhibition, usual class: inhibitors; hit rate 6.9% among 360,000; AID 588342;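 note: plate controls were vehicle for no effect and reference inhibitor for full effect; nearly all actives have a fitted effect of over 55% in size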
Target sequence (P08659 whole entry, looked up): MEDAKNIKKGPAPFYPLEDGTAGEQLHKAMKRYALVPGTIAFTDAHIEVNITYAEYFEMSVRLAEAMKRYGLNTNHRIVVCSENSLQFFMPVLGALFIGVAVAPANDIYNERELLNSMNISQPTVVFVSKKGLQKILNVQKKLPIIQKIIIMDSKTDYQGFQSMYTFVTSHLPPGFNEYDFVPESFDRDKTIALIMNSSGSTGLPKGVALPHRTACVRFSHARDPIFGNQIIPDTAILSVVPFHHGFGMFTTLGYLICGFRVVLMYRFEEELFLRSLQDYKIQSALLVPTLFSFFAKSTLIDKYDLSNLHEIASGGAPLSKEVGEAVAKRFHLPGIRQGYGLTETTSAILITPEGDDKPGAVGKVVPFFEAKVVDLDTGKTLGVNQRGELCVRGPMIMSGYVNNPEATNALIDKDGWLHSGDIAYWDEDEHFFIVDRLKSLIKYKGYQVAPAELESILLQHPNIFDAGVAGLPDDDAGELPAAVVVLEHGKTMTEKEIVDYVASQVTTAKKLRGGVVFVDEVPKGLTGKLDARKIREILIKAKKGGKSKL
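Biochemical qHTS of compounds, final roughly 60 µM downward over six points, against 10 nM purified firefly luciferase using Km concentrations of substrates (10 uM D-luciferin, 10 uM ATP) in Tris acetate pH 7.5 buffer; luminescence output.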
Luc counter – blocks Kinase-Glo luciferase, a counter-screen artifact; Kinase-Glo luciferase, ATP luminescence, 8 min; Potency, µM (top dose mostly 38.3 µM), for the others: top-dose activity change, negative = inhibition, actives largely listed as inhibitors; hit rate 0.28% among 200,000; note: % is set by controls: 0 for no effect and ±100 for the full control effect; nearly all actives have a fitted effect of over 60% in size
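Recombinant Kinase-Glo luciferase, 10 uM ATP (linear range), luciferin; imidazole pH 7.2 / KCl / MgCl2 / Tween / BSA buffer; 8 min RT; luminescence.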
Rab9 promoter act – Rab9 promoter activation; Potency, µM (series often up to 9.22 µM), for inactives: at the top dose activation, negative = inhibition, hits mostly activators; Huh7 Rab9 promoter-luciferase reporter, luminescence, 24 h; AID 485297; hit rate 2.8% among 320,000; note: % of control where 0% means no effect; nearly all actives have a fitted effect of over 60% in size
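Luciferase signal after 10 min detection reagent at ambient indicates Rab9 promoter upregulation; stably transfected Huh7 cells were treated 24 h with compound in DMSO at 37 °C, 5% CO2.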
NPC1 promoter act – activates the NPC1 promoter; Huh7 NPC1 promoter luciferase reporter, 24 h; Potency, µM (doses to about 9.22 µM), inactives show at the highest dose activation, usual class: activators; hit rate 2.4% among 320,000; note: % of control where 0% means no effect; nearly all actives have a fitted effect of over 60% in size
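Luminescence from an NPC1 promoter-driven luciferase reporter in stably transfected Huh7 cells was measured after 24 h compound treatment at 37 °C, followed by 10 min ambient incubation with luciferase detection reagent.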
ELG1 genotox – induces genotoxicity in HEK293T cells with luciferase-tagged ELG1 | HEK293T ELG1-luciferase reporter, luminescence, 16 h | AID 504466 | hit rate 1.3% among 330,000 | Potency, µM (top dose mostly 46 µM), for the others: at the highest dose activity change, positive = activation, most hits filed as activators; note: % of control where 0% means no effect; nearly all actives have a fitted effect of over 60% in size
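After overnight (16 hr) compound treatment at 37 °C, ELG1-luciferase HEK293T cells were lysed with ONE-Glo; luminescence quantified 30 min later at room temperature.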
SMN2 splice up – increases expression of the SMN2 splice variant. HEK293 SMN2-luciferase splicing reporter, luminescence, 30-36 h. Potency, µM (top dose mostly 46.1 µM), inactives show at the highest dose activity change, positive = activation, hits mostly activators. hit rate 2.8% among 210,000. AID 1458; note: % of control where 0% means no effect; nearly all actives have a fitted effect of over 55% in size
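HEK293 cells carry an SMN2 minigene-luciferase reporter in which exon 7 inclusion puts luciferase in frame. Cells were seeded at 2000 cells/well, attached for 10-12 hours, then exposed to compounds for 30-36 hours at 37C before ONE-Glo luminescence.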
Starred values were filed as active, the others as inactive. Calls come from the whole dose curve; as a rule, active = well fitted curve in the direction sought with a large enough effect; inconclusive = small, poorly fitted or top-dose-only effect, or another doubt; inactive = no such curve, though single readings can be large; an effect the other way counts as inactive or inconclusive. Potency is the fitted concentration of half-maximal effect.

How did COc1ccc(OCC(=O)Nc2ccccc2C(=O)OCc2cc(=O)n3nc(C)sc3n2)cc1 do in these assays?
FLuc counter: -15%

How did COc1ccccc1N1CCN(C(=O)Cn2c(=O)nc(-c3ccccc3)c3ccccc32)CC1 do in these assays?
FLuc counter: 2%

How did COc1ccc(/C=C/C(=O)Nc2ccc(-c3nnc4n3CCCCC4)cc2)c(OC)c1 do in these assays?
FLuc counter: 27µM*; Luc counter: -1%; Rab9 promoter act: 1%; NPC1 promoter act: 4%; ELG1 genotox: -7%; SMN2 splice up: -12%

What do the screens show for `COc1ccc2c(c1)Sc1ccccc1N2`?
FLuc counter: inconclusive; Luc counter: 0%; Rab9 promoter act: 1%; NPC1 promoter act: 3%; ELG1 genotox: 2%; SMN2 splice up: -67%

What do the screens show for `Cc1sc2c(c1C)c(=O)n(CCc1ccccc1)c(=O)n2Cc1ccc(C(C)(C)C)cc1`?
FLuc counter: -1%; SMN2 splice up: 4%

What do the screens show for `Cc1ccc(Oc2nc3c(c(=O)n(Cc4ccccc4)c(=O)n3C)n2C)cc1C`?
FLuc counter: -2%; SMN2 splice up: -52%

How did Cc1cccc(C)c1NC(=O)c1csc2c1CCCC2 do in these assays?
FLuc counter: -3%; SMN2 splice up: -4%

Results for CCCCOc1cccc(/C=N/NC(=O)c2csc(C)c2C)c1 ?
FLuc counter: 7.6µM*; Luc counter: 1%; Rab9 promoter act: 13%; NPC1 promoter act: 20%; ELG1 genotox: -4%; SMN2 splice up: -14%

What do the screens show for `COc1ccccc1CCCNC(=O)C1CCC(=O)N(Cc2ccccc2F)C1` (stereo unspecified)?
FLuc counter: 21µM*; Rab9 promoter act: 4µM*; NPC1 promoter act: 2.8µM*; ELG1 genotox: inconclusive

What do the screens show for `O=C(Nc1ccc(N2CCCCC2)cc1)c1cccnc1`?
FLuc counter: 21µM*; Luc counter: -1%; Rab9 promoter act: inconclusive; NPC1 promoter act: inconclusive; ELG1 genotox: 9.2µM*; SMN2 splice up: 22µM*

Results for COC(=O)c1ccccc1Oc1ccc(NC(=O)CCCl)cc1 ?
FLuc counter: -11%; Luc counter: 1%; Rab9 promoter act: -2%; NPC1 promoter act: 1%; ELG1 genotox: 0%; SMN2 splice up: 1%

How did CC(C)(C)C(=O)Nc1cc2nn(-c3ccccc3)nc2cc1Cl do in these assays?
FLuc counter: 0.076µM*; Luc counter: -3%; Rab9 promoter act: -16%; NPC1 promoter act: -13%; ELG1 genotox: inconclusive; SMN2 splice up: -95%

What do the screens show for `Cc1ccc(C)c(NC(=O)CC2NCCNC2=O)c1` (stereo unspecified)?
FLuc counter: -1%; SMN2 splice up: 4%

How did O=C(Nc1ccc(N2CCOCC2)c(Cl)c1)c1ccc(F)cc1 do in these assays?
FLuc counter: 13µM*; Luc counter: 4%; Rab9 promoter act: 2.5µM*; NPC1 promoter act: inconclusive; ELG1 genotox: 2%; SMN2 splice up: 11µM*

What do the screens show for `COc1ccc2c(CC(=O)Nc3ccc(OC)c(S(=O)(=O)N4CCOCC4)c3)coc2c1`?
FLuc counter: 17µM*; Luc counter: -4%; Rab9 promoter act: -1%; NPC1 promoter act: 2%; ELG1 genotox: 14%; SMN2 splice up: 3%

Results for CCc1noc(C)c1C(=O)Nc1nc2c(F)cc(F)cc2s1 ?
FLuc counter: 12µM*; Rab9 promoter act: inconclusive; NPC1 promoter act: 23%; ELG1 genotox: -1%

What do the screens show for `COc1ccc(-c2csc(NC(=O)CCN3C(=O)C4CC=CCC4C3=O)n2)cc1OC` (stereo unspecified)?
FLuc counter: 17µM*; Rab9 promoter act: 1%; NPC1 promoter act: 2%; ELG1 genotox: -2%

Results for O=C1CCCC(O)=C1C=Nc1ccc(O)cc1 ?
FLuc counter: -13%; Luc counter: 1%; Rab9 promoter act: 2%; NPC1 promoter act: 6%; ELG1 genotox: 2%; SMN2 splice up: -19%

What do the screens show for `CC(C)Oc1ccc(CNC(=O)CN2C(=O)c3cccnc3Oc3ccc(Cl)cc32)cc1`?
FLuc counter: -13%

How did Nc1nc2ccc(NC(=O)c3ccco3)cc2s1 do in these assays?
FLuc counter: 15µM*; Rab9 promoter act: inconclusive; NPC1 promoter act: inconclusive; ELG1 genotox: inconclusive

What do the screens show for `CCCCc1ccc(NC(=O)CC(C)=O)cc1`?
FLuc counter: -20%; Luc counter: 2%; Rab9 promoter act: 18%; NPC1 promoter act: -2%; ELG1 genotox: inconclusive; SMN2 splice up: 8%

What do the screens show for `COc1cc(/C=N/NC(=O)c2nonc2C)ccc1O`?
FLuc counter: inconclusive; Luc counter: -14%; Rab9 promoter act: -1%; NPC1 promoter act: -1%; ELG1 genotox: 3%; SMN2 splice up: 7%

How did CCc1ccc(CNC(=O)CCc2c(C)nn(-c3ccc(N4CCCC4)nn3)c2C)cc1 do in these assays?
FLuc counter: -1%

How did COc1ccc(CNC(=O)CCc2nc(-c3ccc(C)cc3)no2)c(OC)c1 do in these assays?
FLuc counter: -4%; SMN2 splice up: -4%

What do the screens show for `O=C(NCCc1ccccc1)c1cccc(N2CCCC2=O)c1`?
FLuc counter: 2.1µM*; Rab9 promoter act: 0.32µM*; NPC1 promoter act: 0.5µM*; ELG1 genotox: inconclusive

How did Cn1c(/N=C/c2ccccc2[N+](=O)[O-])nc2ccccc21 do in these assays?
FLuc counter: 1.7µM*; Rab9 promoter act: 4%; NPC1 promoter act: -1%; ELG1 genotox: -3%

Results for Cc1sc2c(c1C)c(=O)n(-c1ccccc1)c(=O)n2CC(=O)c1ccc(Cl)cc1 ?
FLuc counter: -6%; SMN2 splice up: -6%

Results for O=C(O)c1ccc2c(c1)C(=O)N(CCc1ccccc1)C2=O ?
FLuc counter: -3%; Rab9 promoter act: 3%; NPC1 promoter act: 3%; ELG1 genotox: 0%

What do the screens show for `CCCn1nc(NS(=O)(=O)c2cccc3nonc23)c2cc3cc(C)ccc3nc21`?
FLuc counter: 11µM*; Rab9 promoter act: 8%; NPC1 promoter act: 18%; ELG1 genotox: 12%

How did CN(C)C1(CNC(=S)Nc2ccccc2C(F)(F)F)CCCCC1 do in these assays?
FLuc counter: 0%; Rab9 promoter act: -3%; NPC1 promoter act: -4%; ELG1 genotox: 1%

Screening data (PubChem)
